From PubChem BioAssay (EPA / NIEHS)
The source made the active and inactive calls. How the source made its calls: active means hit-call score of the fitted dose curve at least 0.9, where 1 is the maximum; inactive means score below 0.9.

Key:
[1] = read-out: Macrophage colony-stimulating factor (MCSF), CSF1 (gene 1435); assay: BSK_CASM3C_MCSF: BioMAP Diversity Plus: CASM3C Assay for Macrophage colony-stimulating factor (MCSF) Biomarker Activity (AID 2283044); conditions: primary human coronary artery smooth muscle cells; actives raise or lower the signal;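 further: M-CSF protein amount quantified by ELISA after 24 h exposure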
[2] = read-out: Low-density lipoprotein receptor (LDLR), LDLR (gene 3949); assay: BSK_CASM3C_LDLR: BioMAP Diversity Plus: CASM3C Assay for Low-density lipoprotein receptor (LDLR) Biomarker Activity (AID 2283045); conditions: primary human coronary artery smooth muscle cells; actives raise or lower the signal;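 further: LDLR protein level on the cell surface quantified by ELISA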
[3] = read-out: Monocyte Chemoattractant Protein-1 (MCP1), CCL2 (gene 6347); assay: BSK_CASM3C_MCP1: BioMAP Diversity Plus: CASM3C Assay for Monocyte Chemoattractant Protein-1 (MCP1) Biomarker Activity (AID 2283046); conditions: primary human coronary artery smooth muscle cells; actives raise or lower the signal;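 further: MCP-1 level quantified by ELISA 24 h after dosing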
[4] = BSK_CASM3C_Proliferation: Cell Proliferation Assessment in the BioMAP Diversity Plus: CASM3C Assay (AID 2283047); conditions: primary human coronary artery smooth muscle cells;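 further: sulforhodamine B total protein stain as relative cell number at 560 nm; sub-confluent cells exposed 48 h before staining; fitted both ways against DMSO so gain or loss of cell number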
[5] = read-out: Monokine induced gamma interferon (MIG), CXCL9 (gene 4283); assay: BSK_CASM3C_MIG: BioMAP Diversity Plus: CASM3C Assay for Monokine induced gamma interferon (MIG) Biomarker Activity (AID 2283048); conditions: primary human coronary artery smooth muscle cells; actives raise or lower the signal;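 further: MIG protein level measured by ELISA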
[6] = read-out: serum amyloid A (SAA), SAA1 (gene 6288); assay: BSK_CASM3C_SAA: BioMAP Diversity Plus: CASM3C Assay for serum amyloid A (SAA) Biomarker Activity (AID 2283049); conditions: primary human coronary artery smooth muscle cells; actives raise or lower the signal;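 further: SAA protein level quantified by ELISA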
[7] = BSK_CASM3C_SRB: Viability Assessment in the BioMAP Diversity Plus: CASM3C Assay (AID 2283050); conditions: primary human coronary artery smooth muscle cells;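 further: total protein by SRB staining as cytotoxicity measure in parallel cultures; cells exposed to compound for 24 h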
[8] = read-out: Thrombomodulin, THBD (gene 7056); assay: BSK_CASM3C_Thrombomodulin: BioMAP Diversity Plus: CASM3C Assay for Thrombomodulin Biomarker Activity (AID 2283051); conditions: primary human coronary artery smooth muscle cells; actives raise or lower the signal;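 further: thrombomodulin protein level measured by ELISA 24 h after dosing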
[9] = read-out: Tissue Factor, F3 (gene 2152); assay: BSK_CASM3C_TissueFactor: BioMAP Diversity Plus: CASM3C Assay for Tissue Factor Biomarker Activity (AID 2283052); conditions: primary human coronary artery smooth muscle cells; actives raise or lower the signal;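 further: cell surface tissue factor protein level read by ELISA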
[10] = read-out: Interferon-gamma inducible Protein 10 (IP10), CXCL10 (gene 3627); assay: BSK_hDFCGF_IP10: BioMAP Diversity Plus: hDFCGF Assay for Interferon-gamma inducible Protein 10 (IP10) Biomarker Activity (AID 2283053); conditions: primary human foreskin fibroblasts; actives raise or lower the signal
Procedure, shortened: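 Primary foreskin fibroblasts, human; 24 h compound exposure; IP-10 by ELISA; bidirectional fit vs DMSO.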

[11] = read-out: Urokinase-type plasminogen activator receptor (uPAR), PLAUR (gene 5329); assay: BSK_CASM3C_uPAR: BioMAP Diversity Plus: CASM3C Assay for Urokinase-type plasminogen activator receptor (uPAR) Biomarker Activity (AID 2283054); conditions: primary human coronary artery smooth muscle cells; actives raise or lower the signal;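 further: cell-surface uPAR protein level quantified by ELISA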
[12] = read-out: Vascular cell adhesion molecule 1 (VCAM1), VCAM1 (gene 7412); assay: BSK_CASM3C_VCAM1: BioMAP Diversity Plus: CASM3C Assay for Vascular cell adhesion molecule 1 (VCAM1) Biomarker Activity (AID 2283055); conditions: primary human coronary artery smooth muscle cells; actives raise or lower the signal;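 further: VCAM-1 protein level quantified by ELISA on the cells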
[13] = read-out: Collagen III, COL3A1 (gene 1281); assay: BSK_hDFCGF_CollagenIII: BioMAP Diversity Plus: hDFCGF Assay for Collagen III Biomarker Activity (AID 2283056); conditions: primary human foreskin fibroblasts; actives raise or lower the signal
Procedure, shortened: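 Human foreskin primary fibroblasts were exposed to test chemicals for 24 h, after which collagen III was quantified by ELISA. Activity was fitted bidirectionally against DMSO as negative control and baseline.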

[14] = read-out: Epidermal growth factor receptor (EGFR), EGFR (gene 1956); assay: BSK_hDFCGF_EGFR: BioMAP Diversity Plus: hDFCGF Assay for Epidermal growth factor receptor (EGFR) Biomarker Activity (AID 2283057); conditions: primary human foreskin fibroblasts; actives raise or lower the signal
Procedure, shortened: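 hDFCGF system, primary human foreskin fibroblasts; compound 24 h; EGFR measured by ELISA; DMSO = negative control/baseline; bidirectional fitting.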

[15] = read-out: Interleukin-8 (IL8), CXCL8 (gene 3576); assay: BSK_hDFCGF_IL8: BioMAP Diversity Plus: hDFCGF Assay for Interleukin-8 (IL8) Biomarker Activity (AID 2283058); conditions: primary human foreskin fibroblasts; actives raise or lower the signal
Procedure, shortened: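 hDFCGF human dermal fibroblasts; 24 h chemical exposure; IL-8 by ELISA; bidirectional curve fit vs DMSO baseline; gain or loss of signal scored.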

[16] = BSK_hDFCGF_Proliferation: Cell Proliferation Assessment in the BioMAP Diversity Plus: hDFCGF Assay (AID 2283059); conditions: primary human foreskin fibroblasts;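 further: curves fitted for both rise and fall of signal versus DMSO baseline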
Procedure, shortened: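 Steps: dose primary human dermal fibroblasts (foreskin); […] fix in 10% TCA; stain with 0.1% SRB; read 560 nm; fit gain or loss of signal against DMSO.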

[17] = read-out: Macrophage colony-stimulating factor (MCSF), CSF1 (gene 1435); assay: BSK_hDFCGF_MCSF: BioMAP Diversity Plus: hDFCGF Assay for Macrophage colony-stimulating factor (MCSF) Biomarker Activity (AID 2283060); conditions: primary human foreskin fibroblasts; actives raise or lower the signal
Procedure, shortened: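 Human foreskin primary fibroblasts were treated with test chemical for 24 h, and M-CSF was then measured by ELISA. Data were fitted bidirectionally against DMSO as the negative control and activity baseline.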

[18] = BSK_hDFCGF_SRB: Viability Assessment in the BioMAP Diversity Plus: hDFCGF Assay (AID 2283061); conditions: primary human foreskin fibroblasts;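 further: cells exposed to compound for 24 h before the read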
Procedure, shortened: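 Human foreskin primary fibroblasts were treated with compound and assessed 24 h after dosing. Total protein was measured by sulforhodamine B staining (0.1% SRB after 10% TCA fixation, 560 nm read) as a cytotoxicity marker, with bidirectional fitting against DMSO baseline.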

[19] = read-out: TIMP metallopeptidase inhibitor 1 (TIMP1), TIMP1 (gene 7076); assay: BSK_hDFCGF_TIMP1: BioMAP Diversity Plus: hDFCGF Assay for TIMP metallopeptidase inhibitor 1 (TIMP1) Biomarker Activity (AID 2283062); conditions: primary human foreskin fibroblasts; actives raise or lower the signal
Procedure, shortened: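 Primary human foreskin fibroblasts in the hDFCGF system were dosed with compound for 24 h, then TIMP-1 was measured by ELISA. Activity was fitted bidirectionally relative to DMSO control; parallel SRB staining assessed cytotoxicity.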

[20] = read-out: Monokine induced gamma interferon (MIG), CXCL9 (gene 4283); assay: BSK_hDFCGF_MIG: BioMAP Diversity Plus: hDFCGF Assay for Monokine induced gamma interferon (MIG) Biomarker Activity (AID 2283063); conditions: primary human foreskin fibroblasts; actives raise or lower the signal
Procedure, shortened: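 ELISA read-out of MIG from primary human dermal fibroblasts 24 h post-dosing. Gain or loss of signal fitted bidirectionally, DMSO as baseline.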

Measured: AC50

Oc1ccc(Cc2ccc(O)cc2)cc1
inactive: all assays above

CC(C)N(C(=O)CCl)c1ccccc1
inactive: [14]
active: [1] 13.3 µM | [2] 5.57 µM | [3] 6.89 µM | [4] 6.4 µM | [5] 12.4 µM | [6] 4.5 µM | [7] 6.28 µM | [8] 2.75 µM | [9] 20 µM | [10] 3.13 µM | [11] 11 µM | [12] 4.39 µM | [13] 1.69 µM | [15] 13.3 µM | [16] 2.45 µM | [17] 6.59 µM | [18] 3.03 µM | [19] 2.98 µM | [20] 3.85 µM

CCOC(=O)C(SP(=S)(OC)OC)c1ccccc1 (centres undefined)
active: [1] 20 µM | [4] 20 µM | [8] 20 µM | [9] 3.97 µM | [12] 20 µM | [13] 10.2 µM | [16] 26.4 µM | [17] 7.09 µM
inactive: all other assays above

Cc1cc(C(C)(C)c2ccc(O)c(C)c2)ccc1O
active: [1] 15.2 µM | [4] 15.7 µM | [6] 17 µM | [7] 14.9 µM | [8] 3.01 µM | [9] 8.57 µM | [11] 17.1 µM | [12] 13.9 µM | [13] 15.6 µM | [16] 13.9 µM | [17] 15.3 µM | [18] 16.1 µM
inactive: [2] | [3] | [5] | [10] | [14] | [15] | [19] | [20]

CCOP(=O)(OCC)SCCSCC
inactive: all assays above

CC(C)(C)c1ccccc1O
inactive: all assays above

C[C@]12CC[C@@H](O)C[C@@H]1CC[C@@H]1[C@@H]2CC[C@]2(C)C(=O)CC[C@@H]12
active: [2] 29 µM
inactive: all other assays above

COCC(=O)N(c1c(C)cccc1C)[C@H](C)C(=O)OC
inactive: all assays above

CC(C)(COCC1CO1)COCC1CO1 (centres undefined)
active: [16] 20 µM
inactive: all other assays above

CCCCCCCCCCCCc1cccc(S(=O)(=O)O)c1
active: [10] 12.7 µM | [13] 16.2 µM | [14] 11.8 µM | [16] 8.86 µM | [17] 12.5 µM | [18] 18.1 µM | [19] 30.1 µM | [20] 27.6 µM
not listed: [15]
inactive: all other assays above

O=C(N[C@H]1CN2CCC1CC2)c1ccc2c(c1)OCCO2
inactive: all assays above

Cc1cccc(OP(=O)(Oc2cccc(C)c2)Oc2cccc(C)c2)c1
active: [1] 0.139 µM | [3] 0.075 µM | [17] 4.78 µM
inactive: all other assays above
